IL-1B inflam inh – inhibitors of inflammasome signaling (IL-1 beta secretion); THP-1 LPS/ATP IL-1B secretion, AlphaLISA, 16 h; stronger effect = lower value; activity change, % at 57.5 µM; 360,000 compounds, 4.7% hits; in the data active = activity change below about -50%; inconclusive = mostly about -30% to -49%
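Secreted IL-1B measured by AlphaLISA bead assay after 16 h compound exposure of THP-1 cells; compounds (final up to 57.5 uM) added 1 h before LPS (250 ng/mL) and ATP (1.25 mM) stimulation; lower signal means less secretion.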
HT1080 IDH1KD tx – HT-1080 IDH1 knockdown cell toxicity (counter line). HT-1080 IDH1 knockdown viability, ATP luminescence, 48 h. Potency, µM (doses to about 46.1 µM), actives largely listed as cytotoxic. 360,000 compounds, 2% hits. AID 686971
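Viability of IDH1-knockdown HT-1080 fibrosarcoma cells was assessed by CellTiter-Glo after 48 h at 37 °C with titrated compound; concentration-effect curves were classified by fit quality and response size.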
HT1080-NT tox – kills 2HG-producing HT-1080-NT fibrosarcoma cells. HT-1080-NT fibrosarcoma viability, CellTiter-Glo ATP luminescence, 48 h. Potency, µM (highest dose often 46.1 µM), hits mostly cytotoxic. 360,000 compounds, 1.6% hits. AID 686970;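 also: NT is the 2HG producing partner of a matched IDH1 knockdown line; nearly all actives have a fitted effect of over 55% in size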
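Viability by CellTiter-Glo luminescence after 48 h compound exposure at 37C of HT-1080-NT cells (750/well, RPMI, 5% FBS). % activity scaled between DMSO wells and medium-only wells, then curve-fitted and categorized by curve class.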
DT40 TDP1 no CPT – qHTS for Inhibitors of human tyrosyl-DNA phosphodiesterase 1 (TDP1): qHTS in cells in absence of CPT. Potency, µM (titrated, usually from 46.2 µM), hits mostly inhibitors. DT40 Tdp1-/- hTDP1 cells, no CPT, ATP luminescence, 48 h. 420,000 compounds, 15% hits; also: nearly all actives have a fitted effect of over 55% in size
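Chicken DT40 Tdp1-/- cells stably complemented with human TDP1 were seeded at 400 cells/well with DMSO in place of 20 nM camptothecin. After compound pinning, cells grew at least 48 hr at 37 °C; viability read by CellTiter-Glo luminescence.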
DT40 TDP1 CPT – growth inhibition of DT40 Tdp1-/-;hTDP1 cells with camptothecin (screen for TDP1 inhibitors) | chicken DT40 Tdp1-/-;hTDP1 cells + 20 nM CPT, ATP luminescence, 48 h | Potency, µM (top dose mostly 46.2 µM), most hits filed as inhibitors | 420,000 compounds, 12% hits | AID 686979; also: nearly all actives have a fitted effect of over 55% in size
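Chicken DT40 Tdp1-/- cells stably complemented with human TDP1 were seeded at 400 cells/well in medium containing 20 nM camptothecin, exposed to pin-transferred compounds, and grown at 37 °C for at least 48 hr. Viability was read as ATP luminescence.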
12-LOX inh – inhibitors of human 12S-lipoxygenase ALOX12; purified 12hLO, xylenol orange hydroperoxide absorbance; Potency, µM (doses to about 108 µM), most hits filed as inhibitors; 580,000 compounds, 1.1% hits
Target sequence (P18054 whole entry, looked up): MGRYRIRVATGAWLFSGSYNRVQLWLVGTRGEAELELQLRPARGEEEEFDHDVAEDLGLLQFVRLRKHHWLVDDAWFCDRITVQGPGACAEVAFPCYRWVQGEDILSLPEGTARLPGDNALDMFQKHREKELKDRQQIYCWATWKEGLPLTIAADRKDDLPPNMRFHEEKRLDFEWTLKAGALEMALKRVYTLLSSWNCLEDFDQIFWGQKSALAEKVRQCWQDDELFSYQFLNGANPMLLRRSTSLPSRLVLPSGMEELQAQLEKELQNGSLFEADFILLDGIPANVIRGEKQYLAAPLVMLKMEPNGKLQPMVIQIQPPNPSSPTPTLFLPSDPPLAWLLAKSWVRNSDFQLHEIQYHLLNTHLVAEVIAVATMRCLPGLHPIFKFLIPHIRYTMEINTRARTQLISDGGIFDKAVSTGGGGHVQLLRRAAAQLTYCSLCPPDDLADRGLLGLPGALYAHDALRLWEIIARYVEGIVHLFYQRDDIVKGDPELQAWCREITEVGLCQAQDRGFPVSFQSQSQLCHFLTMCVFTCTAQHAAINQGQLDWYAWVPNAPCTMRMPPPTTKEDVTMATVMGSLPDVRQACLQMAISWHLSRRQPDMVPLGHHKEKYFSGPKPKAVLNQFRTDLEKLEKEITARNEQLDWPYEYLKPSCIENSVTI
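Hydroperoxide product was detected by ferrous iron/xylenol orange as the 573 to 405 nm absorbance ratio. Arachidonic acid at 40 uM (final) was turned over for 30 min at room temperature by 150 nM human 12hLO, pH 7.0 Hepes buffer, after 15 min compound preincubation.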
A number is an active result; 0 = inactive; ? = inconclusive; - = no result given; [ ] = dose if it differs, or a comment. The entries come from a sample that favours hits as a whole. Unless noted, calls follow the shape of the dose curve; as a rule, active = well fitted curve in the direction sought with a large enough effect; inconclusive = small, poorly fitted or top-dose-only effect, or another doubt; inactive = no such curve, though single readings can be large; an effect the other way counts as inactive or inconclusive.

SMILES	IL-1B inflam inh	HT1080 IDH1KD tx	HT1080-NT tox	DT40 TDP1 no CPT	DT40 TDP1 CPT	12-LOX inh
COc1ccc(CCNC(=O)CSc2cn(CCNC(=O)c3ccc(OC)c(OC)c3)c3ccccc23)cc1OC	-	-	-	23.1µM	?	0
CCOc1ccccc1CN1CCC2(CC1)Cc1ccccc1CNC2=O	-	-	-	-	-	0[6.33 µM]
CC1CCN(S(=O)(=O)c2cnc(Cl)c(Br)c2)CC1	-64.5	0	0	0	0	0
CCc1ccc(C(=O)CSc2nc3ccccc3c(=O)n2CCCN2CCOCC2)cc1	-	-	-	-	-	0
CC1CCN(C(=S)NC(=O)c2cccs2)CC1	0	0	0	?	?	0
COc1ccc(CN2C[C@@H](CO)O[C@@H](n3cnc4c(N5CCN(c6ccccc6)CC5)ncnc43)C2)cc1	0	18.4µM	?	16.4µM	?	0
CC(C)CNC(=O)C(=O)Nc1cccc2[nH]ccc12	-	-	-	-	-	0
Cc1ccc(CNC(=O)c2cn(C3CCCCC3)c(=O)c3c2c2ccccc2n3C)o1	-86.4	?	?	16.4µM	11.6µM	0
O=C(Nc1ccc(Cl)c(-c2nc3ncccc3o2)c1)c1ccco1	-	-	-	-	-	0
COc1ccc(NC(=O)CSC2=C(C#N)C(c3ccco3)C(C(=O)Nc3nc4ccccc4s3)=C(C)N2)cc1 (centres undefined)	0	0	0	?	?	0
O=C(c1ccc(CNS(=O)(=O)c2cccc(Cl)c2)cc1)N1CCCCC1	0	0	0	14.6µM	16.4µM	0
CCOC(=O)N1CCN(C(=S)NC(=O)c2ccc(Br)cc2)CC1	?	0	0	13µM	?	?
Cc1ccc(-c2nc(CSc3nncn4c3cc3occc34)c(C)o2)cc1	-	-	-	0	?	0
Cn1c(=O)cc(SCC(=O)N2CCN(C3CCCCC3)CC2)c2ccccc21	-60	0	0	?	?	0
Oc1c(Br)cc(Br)cc1C=Nc1ccc2[nH]ncc2c1	0	0	0	?	0	?
COc1ccc(CNC(=O)C(=O)NCC(c2cccnc2)N2CCN(c3ccccc3)CC2)cc1 (centres undefined)	-	-	-	13µM	16.4µM	0
CCCNC(=O)c1ccc(COc2ccc(C(C)(C)C)cc2)o1	-69	0	?	13µM	?	0
COC(=O)[C@@]12C[C@@H](CC(=O)NCc3cccs3)C(=O)N(Cc3ccco3)C1=CCC(C)(C)C2	?	0	0	18µM	?	?
Cc1ccc(C(=O)N/C(=C\c2ccc(-c3cccc([N+](=O)[O-])c3)o2)C(=O)NCCCN2CCOCC2)cc1	0	?	18µM	?	?	0
Cc1csc(NC(=O)C(C)Oc2ccc(Br)cc2)n1 (centres undefined)	0	0	0	?	0	?
OCCNc1ncnc2c1cnn2Cc1ccccc1	0	0	0	0	0	0
COc1ccc(-c2nc(-c3ccc(NC(=O)c4ccc(Br)o4)cc3)no2)cc1OC	0	?	?	6.5µM	18µM	0
CCCCCCCCCCCC(=O)N/N=C/C(CC)CCCC (centres undefined)	-	-	-	-	-	0
O=C1CC2CCN(C(=O)c3ccc(C(F)(F)F)cc3)CC2CCN1 (centres undefined)	-	-	-	-	-	0[6.33 µM]
O=c1[nH]nc(SCCS(=O)(=O)c2ccc(F)cc2)n1-c1ccccc1	-88	?	?	?	29µM	0
SMILES	IL-1B inflam inh	HT1080 IDH1KD tx	HT1080-NT tox	DT40 TDP1 no CPT	DT40 TDP1 CPT	12-LOX inh
CCOC(=O)Cc1csc(NC(=O)c2ccc3ccccc3n2)n1	0	0	0	18.4µM	?	0
Cc1ccc(CN2CCC(CNC(=O)Nc3cn(CC(C)C)c(=O)c4ccccc34)C2)cc1 (centres undefined)	-	-	-	-	-	44.7µM
COc1cc(CN2CCCC(C(=O)Nc3ccccc3Oc3cccnc3)C2)ccc1F (centres undefined)	0	0	0	16.4µM	?	0
COc1ccc(NC(=S)N(CCC(C)C)C2CCN(C(C)C)CC2)cc1Cl	?	0	0	?	0	?
O=C(NC1CCOC2(CCOCC2)C1)c1cnc2c(O)cccn2c1=O (centres undefined)	-	-	-	-	-	0
COC(=O)COc1ccc2c(=O)c(-c3ccc4c(c3)OCCO4)coc2c1	-	-	-	-	-	0
CN1c2cc(C(=O)Nc3ccc(Cl)c(Cl)c3)ccc2C(=O)N2CCCCCC21 (centres undefined)	-	-	-	-	-	0
O=C(Nc1cccc(-c2nc3ncccc3o2)c1)c1cc2ccccc2o1	0	0	0	23µM	21µM	0
Cc1ccc(C(=O)NCc2coc(-c3cccs3)n2)cc1	-	-	-	-	-	0
NC(=O)c1ccc(Nc2nc(C(N)COCc3ccccc3)cs2)cc1 (centres undefined)	0	0	0	?	?	0
N#Cc1ccc(NC(=S)Nc2ccccc2)cc1	0	0	0	15µM	?	0
COc1ccc(S(=O)(=O)N2CCOCC2)cc1NC(=O)CCCSc1ccccc1	0	0	0	0	0	?
Cc1c(C)n(Cc2ccc(F)cc2)c2ccc(C(=O)NCCN3CCOCC3)cc12	0	0	0	16.4µM	?	?
COc1ccc(-c2nc(CSc3nncn4c3cc3occc34)c(C)o2)cc1	-	-	-	23µM	16µM	?
CCn1c(COc2ccccc2)nnc1SCC(=O)Nc1cc(C)ccc1OC	0	0	0	?	?	0
Cc1ccc(NC(=O)c2cnccn2)cc1S(=O)(=O)N(C)C	0	0	0	0	0	0
COC(=O)Cc1c(C)c2ccc(OCc3ccccc3Cl)cc2oc1=O	-	-	-	-	-	0
CCCCn1nc(NC(=O)c2cccs2)c2cc3ccccc3nc21	-94	?	?	18µM	21µM	0
CCOc1cccc(-c2c(C(=O)N/N=C(\C)c3cccs3)nnn2-c2nonc2N)c1	0	0	0	?	?	0
Brc1c(OCCOCCn2cncn2)ccc2ccccc12	0	0	0	25.9µM	?	0
Cc1ccc(-c2nc3ccccc3n2CCNC(=O)Nc2cccc(F)c2)cc1	-	-	-	-	-	0
CS(=O)(=O)N1CC2(CCCN2Cc2cccc(C(N)=O)c2)Cc2ccccc21 (centres undefined)	-	-	-	-	-	0
Cc1sc2nc(CN3CCCC3)nc(N3CCN(S(=O)(=O)c4ccccc4)CC3)c2c1C	?	0	0	?	0	0
COCCCNC(=O)c1cccc(C#N)c1	-	-	-	-	-	0
